697 NFkB inh: inhibitors of PMA/ionomycin-induced NF-kB reporter, 697 cells, primary screen, B-cell NF-kB inhibitor project, cell-based, luminescence, uHTS. inhibition, % at 4 µM. 697 B-cell NF-kB luciferase reporter, 16 h. 0.33% of 330,000 active; in the data active = inhibition above about 35%
Jurkat NFkB inh: inhibitors of induced NF-kB luciferase reporter, primary screen, TCR NF-kB activation inhibitor project, cell-based, luminescence, uHTS; Jurkat, PMA/ionomycin-induced NF-kB luciferase reporter; inhibition, % at 4 µM; 0.53% of 330,000 active; in the data active = inhibition above about 50%
Gli-Sufu block: Gli-Sufu pathway antagonists, primary screen, luciferase luminescence, Sufu-KO-LIGHT cells, uHTS; Sufu-KO-LIGHT fibroblasts, Gli luciferase reporter luminescence; inhibition, % at 5 µM; 0.74% of 340,000 active; AID 588413, 2011;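 active = inhibition above about 55%, limit read from the data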;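 note: 0% = DMSO-treated cells and 100% = wells with medium but no cells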
Mdm2 MdmX PPI: inhibitors of human Mdm2-MdmX association, primary screen, cell-based, luminescence, split luciferase, SaOS-2, uHTS. SaOS-2 split-luciferase Mdm2/MdmX complementation. inhibition, % at 8 µM. Protein Mdm4 (Homo sapiens) + E3 ubiquitin-protein ligase Mdm2 (Homo sapiens), …. 3% of 330,000 active;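 active = inhibition of at least 50% at 8 µM in the primary screen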
Shn3 3UTR inh: reduction of Shn3 3'UTR firefly luciferase signal, primary screen, Schnurri-3 inhibitor project, cell-based, Clone20 osteoblasts, set 2; AID 588674, 2011; Clone20 osteoblast Shn3 3'UTR firefly luciferase, 24 h; 0.52% of 360,000 active; inhibition, % at 12.5 µM;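 active = mean inhibition of at least 75% with every replicate also reaching 75%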;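 note: 0% = median of neutral control wells and 100% = pilot-screen positive control compound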
Mdm2 MdmX conf: Mdm2-MdmX complex disruptors, retested hits, confirmation, luminescence, single concentration. shares compounds with Mdm2 MdmX PPI. Mdm2-MdmX binding, luminescent assay. inhibition, % at 8 µM. 55% of 10,000 active. AID 489028, 2010; in the data active = inhibition above about 40%
Full FLuc ctr: full-length luciferase signal inhibition, confirmation, counter-screen for Mdm2/MdmX interaction inhibitor project, cell-based, single concentration, SaOS-2 | AID 504607, 2011 | SaOS-2 full-length luciferase counterscreen, luminescence | inhibition, % at 8 µM | 77% of 6,200 active | shares compounds with Mdm2 MdmX PPI;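 active = mean inhibition at 8 µM reaching about 37%, which flags the compound as non-specific, limit read from the data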;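 note: p53-null SaOS-2 cells with luciferase driven by a doxycycline-inducible promoter; compound on cells about two nights before reading with doxycycline added after day one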
* hit, by the source's call; ? = inconclusive; · = not tested or not shown. The list is not random: actives were taken first. Their share in the collection is about 3.8%.

SMILES	697 NFkB inh	Jurkat NFkB inh	Gli-Sufu block	Mdm2 MdmX PPI	Shn3 3UTR inh	Mdm2 MdmX conf	Full FLuc ctr
CCS(=O)(=O)CCSC1OC(COC(C)=O)C(OC(C)=O)C(OC(C)=O)C1OC(C)=O (centres undefined)	9	-2	1	8	5	·	·
COc1ccc(/C=N/Nc2cc(OC)ncn2)cc1	·	·	-108	·	-18	·	·
CC(C)C(=O)NC(c1cccs1)c1cc([N+](=O)[O-])c2cccnc2c1O (centres undefined)	-6	-5	-10	68*	8	70*	57*
CC(=O)c1ccc(Nc2nc3ccccc3nc2NS(=O)(=O)c2cccs2)cc1	9	-8	10	60*	25	28	·
O=C(CN1CCCCC1)NC(=O)NC1CCCC1	-18	-16	-1	20	-6	·	·
Cc1cccnc1NC(=O)CNC(=O)c1cccs1	6	6	-5	0	16	·	·
O=Cc1cn(-c2ccccc2)nc1-c1ccccc1	-5	-22	-35	17	-35	·	·
Fc1ccc(NC(=S)N/N=C/c2ccc(F)c(F)c2)cc1	-15	-5	-12	-11	-16	·	·
O=C(CCl)N1c2ccccc2SCC1c1ccccc1 (centres undefined)	-3	14	-17	99*	15	54*	19
O=C(O)c1ccc(S(=O)(=O)/N=C2\C=C(Nc3ccccc3F)C(=O)c3ccccc32)cc1	-71	-56	-15	72*	?	65*	5
Cc1ccc(C)c(Cn2c(C)nc3c(sc(=S)n3-c3ccccc3)c2=O)c1	12	6	14	60*	25	19	·
O=C(Nc1ccc(Cl)c(Cl)c1)Nc1cc(S(=O)(=O)N2CCOCC2)ccc1N1CCCC1	12	-2	5	53*	9	12	·
CC1CCN(C(=O)c2ccc(S(=O)(=O)Cc3cccc(F)c3)c([N+](=O)[O-])c2)CC1	12	19	11	56*	19	50*	72*
O=C(CCS(=O)(=O)c1ccccc1)Nc1nc2c(s1)COc1ccccc1-2	7	21	11	63*	1	10	·
COc1ccc(-n2nc(C(=O)NCC(=O)NCCN(C)C)c3ccccc3c2=O)c(OC)c1	4	-11	0	-13	5	·	·
O=C1CCCN1C(=O)CSc1nnnn1-c1cccc(F)c1	17	3	5	-2	-16	·	·
CC(C)N(C(=O)[C@H]1CC(CC(=O)NCC23CC4CC(CC(C4)C2)C3)C(=O)N2CCc3c([nH]c4ccccc34)[C@]12C)C(C)C (some centres undefined)	11	8	1	59*	18	15	·
O=C(CC[C@H]1O[C@@H](n2ccc(=O)[nH]c2=O)[C@H](O)[C@@H]1O)NCC1CCCO1 (some centres undefined)	·	·	·	·	13	·	·
Cc1nsc(Nc2ccc([N+](=O)[O-])cc2)c1C#N	-32	4	33	79*	27	55*	89*
COc1cc(-c2nc(-c3ccccc3)c(-c3cc([N+](=O)[O-])ccc3C)[nH]2)cc(OC)c1OC	19	7	-14	69*	27	30	·
CC1Cc2ccccc2N1C(=O)CSc1nc2c(c(=O)n(C)c(=O)n2C)n1Cc1ccccc1 (centres undefined)	-3	8	11	50*	19	34	·
Cc1csc(NC(=O)CSc2nsc(SCC(=O)Nc3nc(C)cs3)c2C#N)n1	-87	-146	-10	-84	25	·	·
Cc1coc2c1C(=O)C(=O)c1c-2ccc2c1CCCC2(C)C	6	-7	-17	53*	-11	6	·
COc1ccc(CCn2c(=N)c(C(=O)NC3CCCC3)cc3c(=O)n4cccc(C)c4nc32)cc1	1	7	10	88*	11	53*	58*
COc1ccc(Cn2cc3c(-c4ccc(F)cc4)nnc-3c3cc(OC)c(OC)cc32)cc1	11	7	17	100*	-4	96*	68*
SMILES	697 NFkB inh	Jurkat NFkB inh	Gli-Sufu block	Mdm2 MdmX PPI	Shn3 3UTR inh	Mdm2 MdmX conf	Full FLuc ctr
CCOc1ccc(Nc2cc3n(c(=O)n2)CCc2cc(OC)c(OC)cc2-3)cc1	6	-5	26	51*	22	6	·
Cc1ccc(/C=C2\SC(=S)N(CCCC(=O)N3CCOCC3)C2=O)cc1	19	24	4	56*	-1	40	30
O=S(=O)(c1ccc(S(=O)(=O)N(Cc2ccccc2)Cc2ccco2)cc1)N1CCCC1	-2	-12	-2	20	-14	·	·
Cc1ccc(C(=O)N/N=C/c2cc(Br)ccc2O)cn1	-7	9	19	51*	82	31	·
COc1ccc(CNCCC2(Cc3ccccc3)CC(C)N(C)CC2C)cc1OC (centres undefined)	-8	-14	14	61*	9	29	·
CN(C)CCCNS(=O)(=O)c1ccc(Cl)s1	13	0	0	15	-6	·	·
COc1ccc(C(=O)/C=C/c2cc(OC)c(O)c(OC)c2)c(F)c1	-9	-10	0	51*	-19	30	·
Cc1cccc(OCc2nnc(SCc3nc4ccccc4c(=O)[nH]3)o2)c1	-7	-11	4	17	-2	·	·

Compound activity from PubChem BioAssay.
